Compounds without any hit were thinned out: in the full panel of roughly 83,000, 20% have a hit.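 Single-concentration screen, 48 h exposure, 96-well plates. Endpoint: percent growth. Below 10 = active.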 A number with no mark means an inactive call. Calls of active or inactive are those of the source.
Assays:
Assay in all cases: NCI-60 one-dose screen, 48 h (100 = growth as untreated, 0 = no growth, -100 = all killed)
Details in all cases: 10 µM
K-562 leukemia = tested on: K-562 leukemia
MALME-3M melanoma = tested on: MALME-3M melanoma
MDA-MB-231 breast = tested on: MDA-MB-231 breast
RXF 393 renal = tested on: RXF 393 renal
SF-268 CNS = tested on: SF-268 CNS
SF-295 CNS = tested on: SF-295 CNS
SF-539 CNS = tested on: SF-539 CNS
UACC-257 melanoma = tested on: UACC-257 melanoma
M14 melanoma = tested on: M14 melanoma
HCT-15 colon = tested on: HCT-15 colon

`O=C1/C(=C\c2ccccc2)CN(C(=O)c2ccccc2F)C/C1=C\c1ccccc1` was tested, and the growth (K-562 leukemia) was 0.045% (active), the growth (MALME-3M melanoma) was -34.5% (active) and the growth (MDA-MB-231 breast) was 12.7%. For the same compound, the growth (RXF 393 renal) was -78.2% (active), the growth (SF-268 CNS) was 16.9% and the growth (SF-295 CNS) was 6.51% (active). For the same compound, the growth (SF-539 CNS) was 40.5%, the growth (UACC-257 melanoma) was -10.1% (active) and the growth (M14 melanoma) was -59.5% (active). For the same compound, the growth (HCT-15 colon) was -28.5% (active).

For `O=[N+]([O-])c1cccc(-c2ncc(-c3ccc(Cl)cc3Cl)[nH]2)c1`, the growth (K-562 leukemia) was -23.6% (active), the growth (MALME-3M melanoma) was 125% and the growth (MDA-MB-231 breast) was 67.7%. For the same compound, the growth (RXF 393 renal) was 95%, the growth (SF-268 CNS) was 54.4% and the growth (SF-295 CNS) was 93.7%. The growth (SF-539 CNS) was 101%, the growth (UACC-257 melanoma) was 109% and the growth (M14 melanoma) was 5.51% (active). For the same compound, the growth (HCT-15 colon) was -89.7% (active).

For `O=C(Nc1ccc(Cl)cc1)N1NC(c2ccc(Cl)cc2)C=C1c1ccccc1` (centres undefined), the growth (K-562 leukemia) was 103%, the growth (MALME-3M melanoma) was 100% and the growth (MDA-MB-231 breast) was 106%. For the same compound, the growth (RXF 393 renal) was 102%, the growth (SF-268 CNS) was 103% and the growth (SF-295 CNS) was 105%. For the same compound, the growth (SF-539 CNS) was 112%, the growth (UACC-257 melanoma) was 99.7% and the growth (M14 melanoma) was 102%. The growth (HCT-15 colon) was 103%.

In the case of `COc1cc(Nc2ncnc(Nc3ccc4c(n3)NC(=O)C(C)(C)O4)n2)cc(OC)c1OC`, the growth (K-562 leukemia) is reported as 34.6%, the growth (MALME-3M melanoma) is reported as 28.2% and the growth (MDA-MB-231 breast) is reported as 3.82% (active). For the same compound, the growth (RXF 393 renal) was -86.6% (active), the growth (SF-268 CNS) was -21% (active) and the growth (SF-295 CNS) was 19.6%. The growth (SF-539 CNS) was -59.3% (active), the growth (UACC-257 melanoma) was 30.2% and the growth (M14 melanoma) was 40%. It also gave a growth (HCT-15 colon) of 22.9%.

`Nc1c(C(=O)Nc2ccccc2)sc2nc3c(cc12)C(O)CCC3` (centres undefined) showed a growth (K-562 leukemia) of 11.1%, a growth (MALME-3M melanoma) of 87.4% and a growth (MDA-MB-231 breast) of 32.8%. For the same compound, the growth (RXF 393 renal) was -6.4% (active), the growth (SF-268 CNS) was 46.4% and the growth (SF-295 CNS) was 8.61% (active). The growth (SF-539 CNS) was -5.31% (active), the growth (UACC-257 melanoma) was 71.1% and the growth (M14 melanoma) was 22.1%. The growth (HCT-15 colon) was 23.5%.

`CCOC(=O)N/N=C\C(C)=N\NC(=O)OCC` showed a growth (K-562 leukemia) of 98.7%, a growth (MALME-3M melanoma) of 84.5% and a growth (MDA-MB-231 breast) of 111%. The growth (RXF 393 renal) was 125%, the growth (SF-268 CNS) was 105% and the growth (SF-295 CNS) was 90.9%. It also gave a growth (SF-539 CNS) of 99.9%, a growth (UACC-257 melanoma) of 92.6% and a growth (M14 melanoma) of 100%. For the same compound, the growth (HCT-15 colon) was 99.5%.

With `O=C1/C(=C\c2ccc(Cl)cc2)CN(C(=O)c2ccccc2)C/C1=C\c1ccc(Cl)cc1` the growth (K-562 leukemia) was 4.94% (active), the growth (MALME-3M melanoma) was 64.8% and the growth (MDA-MB-231 breast) was 25%. The growth (RXF 393 renal) was -22.5% (active), the growth (SF-268 CNS) was 26.9% and the growth (SF-295 CNS) was 1.64% (active). The growth (SF-539 CNS) was 61.4%, the growth (UACC-257 melanoma) was 67.5% and the growth (M14 melanoma) was 2.03% (active). It also gave a growth (HCT-15 colon) of 10.4%.

With `CCC(=O)N1C/C(=C/c2ccc(Cl)cc2)C(=O)/C(=C/c2ccc(Cl)cc2)C1` the growth (K-562 leukemia) was 1.74% (active), the growth (MALME-3M melanoma) was -66.2% (active) and the growth (MDA-MB-231 breast) was -22% (active). The growth (RXF 393 renal) was -94% (active), the growth (SF-268 CNS) was -30.4% (active) and the growth (SF-295 CNS) was -35.8% (active). For the same compound, the growth (SF-539 CNS) was -64.7% (active), the growth (UACC-257 melanoma) was -40.3% (active) and the growth (M14 melanoma) was -61.9% (active). The growth (HCT-15 colon) was 0.422% (active).

For `COc1ccc(-c2nc(-c3nc4ccc(OC)cc4[nH]3)cc3c2[nH]c2ccccc23)cc1`, the growth (K-562 leukemia) was 16.2%, the growth (MALME-3M melanoma) was 58.6% and the growth (MDA-MB-231 breast) was 59.5%. The growth (RXF 393 renal) was 43%, the growth (SF-268 CNS) was 48.8% and the growth (SF-295 CNS) was -13.1% (active). For the same compound, the growth (SF-539 CNS) was 51.6%, the growth (UACC-257 melanoma) was 70.5% and the growth (M14 melanoma) was 34.7%. It also gave a growth (HCT-15 colon) of 28.7%.

In the case of `C(CCCC1=NCCO1)CCCC1=NCCO1`, the growth (K-562 leukemia) is reported as 110%, the growth (MALME-3M melanoma) is reported as 106% and the growth (MDA-MB-231 breast) is reported as 104%. The growth (RXF 393 renal) was 95.6%, the growth (SF-268 CNS) was 104% and the growth (SF-295 CNS) was 101%. For the same compound, the growth (SF-539 CNS) was 101%, the growth (UACC-257 melanoma) was 104% and the growth (M14 melanoma) was 109%. The growth (HCT-15 colon) was 99.3%.

`Cc1ccc(S(=O)(=O)OCCN(CCOS(=O)(=O)c2ccc(C)cc2)c2c[nH]c(=O)[nH]c2=O)cc1` showed a growth (K-562 leukemia) of 105%, a growth (MALME-3M melanoma) of 117% and a growth (MDA-MB-231 breast) of 109%. It also gave a growth (RXF 393 renal) of 106%, a growth (SF-268 CNS) of 108% and a growth (SF-295 CNS) of 112%. The growth (SF-539 CNS) was 96.4%, the growth (UACC-257 melanoma) was 91.4% and the growth (M14 melanoma) was 105%. It also gave a growth (HCT-15 colon) of 99.7%.

`COc1cc(/C=C/C(=O)c2ccc(Cl)cc2)ccc1OS(=O)(=O)c1ccc(C)cc1` showed a growth (K-562 leukemia) of 14.9%, a growth (MALME-3M melanoma) of 101% and a growth (MDA-MB-231 breast) of 90.9%. For the same compound, the growth (RXF 393 renal) was 117%, the growth (SF-268 CNS) was 102% and the growth (SF-295 CNS) was 94.2%. It also gave a growth (SF-539 CNS) of 111%, a growth (UACC-257 melanoma) of 110% and a growth (M14 melanoma) of 105%. It also gave a growth (HCT-15 colon) of 66%.

Compound `COc1ccc(Cl)cc1-n1nnc(-c2nc3ccccc3[nH]2)c1N` has a growth (K-562 leukemia) of 94.5%, a growth (MALME-3M melanoma) of 63.8% and a growth (MDA-MB-231 breast) of 86.1%. The growth (RXF 393 renal) was 74.2%, the growth (SF-268 CNS) was 62.6% and the growth (SF-295 CNS) was 58.7%. The growth (SF-539 CNS) was 91.6%, the growth (UACC-257 melanoma) was 95.4% and the growth (M14 melanoma) was 89.3%. The growth (HCT-15 colon) was 94.1%.

For `CCCCN(CCCC)c1cc(C(=O)CCCCCN)c2ccccc2n1`, the growth (K-562 leukemia) was -67.9% (active), the growth (MALME-3M melanoma) was -74.4% (active) and the growth (MDA-MB-231 breast) was 78.3%. The growth (RXF 393 renal) was 82.5%, the growth (SF-268 CNS) was -58% (active) and the growth (SF-295 CNS) was -62.3% (active). For the same compound, the growth (SF-539 CNS) was 83.6%, the growth (M14 melanoma) was 14.4% and the growth (HCT-15 colon) was 60.1%.

With `C#Cc1ccc(-n2c(/C=C/c3ccc(O)cc3)nc3ncccc3c2=O)cc1` the growth (K-562 leukemia) was 25%, the growth (MALME-3M melanoma) was 39.1% and the growth (MDA-MB-231 breast) was 85.2%. The growth (RXF 393 renal) was -7.96% (active), the growth (SF-268 CNS) was 53.8% and the growth (SF-295 CNS) was 31.8%. The growth (SF-539 CNS) was 31.7%, the growth (UACC-257 melanoma) was 36.5% and the growth (M14 melanoma) was 43.1%. The growth (HCT-15 colon) was 53.6%.

`COc1ccccc1CNCCCN1C(=O)c2ccc3c4c(ccc(c24)C1=O)C(=O)N(CCCN)C3=O` was tested, and the growth (K-562 leukemia) was -22.7% (active), the growth (MALME-3M melanoma) was -94.1% (active) and the growth (MDA-MB-231 breast) was 3.16% (active). For the same compound, the growth (RXF 393 renal) was -56% (active), the growth (SF-268 CNS) was -22.1% (active) and the growth (SF-295 CNS) was -2.42% (active). For the same compound, the growth (SF-539 CNS) was -87.3% (active), the growth (UACC-257 melanoma) was -91.9% (active) and the growth (M14 melanoma) was -62% (active). For the same compound, the growth (HCT-15 colon) was -30.8% (active).

In the case of `COc1ccc(/C=C2/CN(C(=O)c3ccccc3F)C/C(=C\c3ccc(OC)cc3)C2=O)cc1`, the growth (K-562 leukemia) is reported as 2.77% (active), the growth (MALME-3M melanoma) is reported as 62.1% and the growth (MDA-MB-231 breast) is reported as 70.5%. It also gave a growth (RXF 393 renal) of 12.5%, a growth (SF-268 CNS) of 51.5% and a growth (SF-295 CNS) of 50.1%. For the same compound, the growth (SF-539 CNS) was 93.1%, the growth (UACC-257 melanoma) was 71.2% and the growth (M14 melanoma) was 1.05% (active). It also gave a growth (HCT-15 colon) of 18.2%.

In the case of `COc1cc(/C=C\c2cc(OC)c(OC)c(OC)c2)cc(NS(=O)(=O)c2ccc(Cl)cc2)c1OC`, the growth (K-562 leukemia) is reported as 11.2%, the growth (MALME-3M melanoma) is reported as 71.9% and the growth (MDA-MB-231 breast) is reported as 24%. The growth (RXF 393 renal) was -4.53% (active), the growth (SF-268 CNS) was 39.7% and the growth (SF-295 CNS) was 10.9%. The growth (SF-539 CNS) was -23.9% (active), the growth (UACC-257 melanoma) was 45.2% and the growth (M14 melanoma) was 18.8%. For the same compound, the growth (HCT-15 colon) was 20%.

In the case of `Cc1cc(=O)[nH]c(N/N=C/c2ccccc2O)n1`, the growth (K-562 leukemia) is reported as 59.9%, the growth (MALME-3M melanoma) is reported as 35.1% and the growth (MDA-MB-231 breast) is reported as 76.6%. The growth (RXF 393 renal) was 90%, the growth (SF-268 CNS) was 39.1% and the growth (SF-295 CNS) was 43.2%. It also gave a growth (SF-539 CNS) of 96.8%, a growth (UACC-257 melanoma) of 88% and a growth (M14 melanoma) of 29.9%. For the same compound, the growth (HCT-15 colon) was 40.7%.

With `CCOC(=O)c1ccc(NC(=O)Nc2ncc(Cl)cc2Cl)cc1` the growth (K-562 leukemia) was 79.4%, the growth (MALME-3M melanoma) was 111% and the growth (MDA-MB-231 breast) was 94%. For the same compound, the growth (RXF 393 renal) was 100%, the growth (SF-268 CNS) was 104% and the growth (SF-295 CNS) was 96.5%. It also gave a growth (SF-539 CNS) of 96.2%, a growth (UACC-257 melanoma) of 14.7% and a growth (M14 melanoma) of 94.7%. For the same compound, the growth (HCT-15 colon) was 102%.
